# Source: PubChem BioAssay (NCI)
# Compounds without any hit were thinned out: in the full panel of roughly 83,000, 20% have a hit.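 Cell lines were cultured in 96-well plates, exposed to a single compound concentration, and assessed for percent growth 48 hours later.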 The source made the active and inactive calls. Rule for the calls: active = growth percent below 10; inactive = the rest.
# Tested on: HL-60(TB) leukemia
# Assay: NCI-60 one-dose screen, 48 h (100 = growth as untreated, 0 = no growth, -100 = all killed)
# Conditions: 10 µM unless noted
row,Compound,growth
1,O=C(O)c1cn(C2CC2)c2cc(N3CCN(C(=O)c4cc(-c5ccc(Cl)cc5)nc5ccccc45)CC3)c(F)cc2c1=O,101% (inactive)
2,c1csc([C@@H]2C[C@@H]3Cc4ccc5ccccc5c4N2O3)c1,104% (inactive)
3,CCOC(=O)c1cc(/C(=N\O)c2cc(OC)c(OC)c(OC)c2)n2c(C)cccc12,3.22% (active)
4,Nc1c(C(=O)c2ccc(F)cc2)sc2nc3c(cc12)CCCC3,70.2% (inactive)
5,CC(C)c1ccc2c(c1)CCC1C2CCCC1(C)NCc1ccccc1 (stereo not drawn),22.9% (inactive)
6,COCCn1cc(-c2nc(-c3cc4cccnc4n3CCOC)cs2)c2cc(OC)ccc21,95.6% (inactive)
7,COc1cc(/C=C2\C(=O)N(Cc3ccc(Cl)cc3)c3ccccc32)cc(OC)c1OC,-13.5% (active)
8,COc1cc(-c2csc(NC(=O)Nc3cccc(C(F)(F)F)c3)n2)cc(OC)c1OC,44.6% (inactive)
9,COc1cc(-c2nn(-c3cccc(NC(=O)CN4CCOCC4)c3)cc2-c2cccnc2)ccc1Cl,84% (inactive)
10,CCCCN1C(=O)/C(=c2\sc3n(c2=O)C2C(NN=3)N(CC)C(=O)N2CC)c2ccccc21 (stereo not drawn),-52.2% (active)
11,CCCCCn1ncc(-c2c(O)c(O)cc3c(O)c(-c4c(C)cc5c(-c6cnn(CCCCC)n6)c(O)c(O)cc5c4O)c(C)cc23)n1,-22.3% (active)
12,CN1CCN(c2ccc3nc(-c4ccc(OCCCCN5CCN(CCCCN6C(=O)c7cccc8cccc(c78)C6=O)CC5)cc4)[nH]c3c2)CC1,16.6% (inactive)
13,CCC1(C(N)=O)CC2C=CC1CC2 (stereo not drawn),110% (inactive)
